Measurements published in PubChem BioAssay (Tox21).
Unmarked numbers belong to inactive results. Results filed as inconclusive are left out. Where a call stands in place of a potency, no number is given. Calls of active or inactive are those of the source. Unless noted, calls come from the whole dose curve; as a rule, active = well fitted curve in the direction sought with a large enough effect in the repeat runs; inconclusive = weak or mixed curves; inactive = no such curve, though single readings can be large; an effect the other way counts as inactive or inconclusive.

Legend:
[1] = biological target: Thyrotropin receptor (Homo sapiens) (UniProt P16473); test: qHTS assay to identify small molecule antagonists of the thyroid stimulating hormone receptor (TSHR) signaling pathway (AID 1259385; calls by dose curve; note: nearly all actives have a fitted effect of over 20% in size; note: potency is the fitted concentration of half-maximal effect)
Sequence of Thyrotropin receptor (Homo sapiens) (P16473 whole entry, looked up): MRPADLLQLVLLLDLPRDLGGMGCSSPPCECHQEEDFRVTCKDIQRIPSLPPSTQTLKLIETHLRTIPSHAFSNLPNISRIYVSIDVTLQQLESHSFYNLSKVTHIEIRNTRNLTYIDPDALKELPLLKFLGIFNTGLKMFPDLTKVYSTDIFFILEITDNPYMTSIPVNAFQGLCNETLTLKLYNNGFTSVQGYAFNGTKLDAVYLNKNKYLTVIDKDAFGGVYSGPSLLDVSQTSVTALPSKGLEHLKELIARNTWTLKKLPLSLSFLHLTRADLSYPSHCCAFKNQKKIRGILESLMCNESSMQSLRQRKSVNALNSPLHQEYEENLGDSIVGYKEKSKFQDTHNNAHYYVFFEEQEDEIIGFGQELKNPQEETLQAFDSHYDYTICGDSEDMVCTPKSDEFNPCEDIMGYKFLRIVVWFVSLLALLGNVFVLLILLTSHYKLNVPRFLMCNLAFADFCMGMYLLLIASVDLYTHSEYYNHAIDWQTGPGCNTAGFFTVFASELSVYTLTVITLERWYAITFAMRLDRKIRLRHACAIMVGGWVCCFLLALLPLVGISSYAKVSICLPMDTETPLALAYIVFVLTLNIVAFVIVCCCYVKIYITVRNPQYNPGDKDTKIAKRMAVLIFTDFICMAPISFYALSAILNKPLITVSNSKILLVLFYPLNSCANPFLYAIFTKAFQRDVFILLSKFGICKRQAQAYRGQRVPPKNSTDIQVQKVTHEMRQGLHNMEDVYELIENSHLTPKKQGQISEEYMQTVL
Method in brief: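 Antagonist mode: compound-treated TSHR-expressing HEK293 cells were stimulated with 1.5 ng/mL TSH (final) in presence of Ro20-1724 for 30 min at RT. HTRF cAMP detection after 1 h; each compound tested at 15 concentrations, triplicate.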

[2] = biological target: Progesterone receptor (Homo sapiens) (UniProt P06401); test: qHTS assay to identify small molecule agonists of the progesterone receptor (PR) signaling pathway (AID 1346784; calls by dose curve; note: nearly all actives have a fitted effect of over 30% in size; note: potency is the fitted concentration of half-maximal effect)
Sequence of Progesterone receptor (Homo sapiens) (P06401 whole entry, looked up): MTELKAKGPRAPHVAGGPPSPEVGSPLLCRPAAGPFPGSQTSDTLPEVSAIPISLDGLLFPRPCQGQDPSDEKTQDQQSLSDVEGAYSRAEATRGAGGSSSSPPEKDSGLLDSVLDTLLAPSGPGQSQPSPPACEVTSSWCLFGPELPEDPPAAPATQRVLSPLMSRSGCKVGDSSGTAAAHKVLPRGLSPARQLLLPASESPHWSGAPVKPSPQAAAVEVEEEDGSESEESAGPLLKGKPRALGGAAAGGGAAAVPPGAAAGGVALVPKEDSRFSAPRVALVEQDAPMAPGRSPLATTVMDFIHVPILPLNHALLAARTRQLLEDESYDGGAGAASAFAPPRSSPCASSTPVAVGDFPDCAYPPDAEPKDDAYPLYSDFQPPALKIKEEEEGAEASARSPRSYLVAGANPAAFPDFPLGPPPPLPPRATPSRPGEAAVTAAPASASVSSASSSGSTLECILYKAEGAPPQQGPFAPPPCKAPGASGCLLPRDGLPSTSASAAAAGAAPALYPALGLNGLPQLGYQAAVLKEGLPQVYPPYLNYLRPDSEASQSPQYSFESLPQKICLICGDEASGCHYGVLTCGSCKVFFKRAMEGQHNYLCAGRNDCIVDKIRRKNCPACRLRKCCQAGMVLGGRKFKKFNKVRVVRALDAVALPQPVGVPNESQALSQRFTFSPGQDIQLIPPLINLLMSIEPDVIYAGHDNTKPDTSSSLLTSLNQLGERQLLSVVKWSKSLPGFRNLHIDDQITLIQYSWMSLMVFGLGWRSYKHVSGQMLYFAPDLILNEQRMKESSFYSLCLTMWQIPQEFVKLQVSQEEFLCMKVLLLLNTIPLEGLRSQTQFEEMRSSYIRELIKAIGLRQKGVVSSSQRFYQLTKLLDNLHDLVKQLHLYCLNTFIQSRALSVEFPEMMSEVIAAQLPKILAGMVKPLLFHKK
Method in brief: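 Reporter assay, GripTite PR-UAS-bla HEK 293T cells: 16 hr exposure to DMSO-dissolved compounds at 37C, 5% CO2, in steroid-depleted (2% charcoal-stripped FBS) medium; beta-lactamase measured by FRET fluorescence.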

[3] = biological target: Progesterone receptor (Homo sapiens) (UniProt P06401); test: qHTS assay to identify small molecule antagonists of the progesterone receptor (PR) signaling pathway (AID 1346795; active = well fitted inhibition curve with a large enough effect in the signal ratio in the repeat runs, not every such curve was filed as active; the % refers to the signal ratio; note: potency is the fitted concentration of half-maximal effect)
Method in brief: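 Stimulus R5020 at 1 nM final; cells HEK293T PR-UAS-bla; medium with 2% charcoal-stripped FBS; compound exposure 16 hr at 37C, 5% CO2; detection by FRET beta-lactamase substrate, 2 hr, room temperature.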

[4] = qHTS assay to identify small molecule antagonists of the progesterone receptor (PR) signaling pathway - cell viability counter screen (AID 1346798); note: series mostly up to about 92 µM; nearly all actives have a fitted effect of over 50% in size
Method in brief: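 In the same plates used for the beta-lactamase readout, cell viability of compound- and R5020-treated PR-UAS-bla HEK293T cells (16 hr, 37C) was assessed by CellTiter-Glo luminescence.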

[5] = qHTS assay to identify small molecule agonists of the progesterone receptor (PR) signaling pathway - cell viability counter screen (AID 1346799; calls by dose curve; note: nearly all actives have a fitted effect of over 45% in size)
Method in brief: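 Multiplexed viability read: CellTiter-Glo luminescence, 30 min RT, following LiveBLAzer FRET measurement on PR-UAS-bla HEK293T cells exposed to compounds 16 hr.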

[6] = qHTS assay to identify small molecule antagonists of the TGF-beta/Smad signaling pathway - cell viability counter screen (AID 1346824); note: nearly all actives have a fitted effect of over 50% in size
Method in brief: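 Cytotoxicity counter-screen run in the same wells as the beta-lactamase Smad reporter read: CellTiter-Glo luminescence after 30 min at room temperature. HEK 293T SBE-bla cells had 5 hr compound exposure at 37 C with TGF-beta1 (0.25 ng/mL stock).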

[7] = qHTS assay to identify small molecule agonists of the TGF-beta/Smad signaling pathway (AID 1346859; active = well fitted activation curve with a large enough effect in the signal ratio in the repeat runs, not every such curve was filed as active; the % refers to the signal ratio; note: series mostly up to about 77 µM)
Method in brief: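 Screening used HEK 293T SBE-bla cells at 4,000/well. Test agents: 5 hr, 37 C. Detection: FRET substrate, 2 hr RT, then excitation 405 nm with emissions at 460 and 530 nm.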

[8] = biological target: Thyrotropin-releasing hormone receptor (Homo sapiens) (UniProt P34981); test: qHTS assay to identify small molecule antagonists of the thyrotropin-releasing hormone receptor (TRHR) signaling pathway (AID 1346877; active = well fitted inhibition curve with a large enough effect in the repeat runs, not every such curve was filed as active; note: series mostly up to about 51 µM)
Sequence of Thyrotropin-releasing hormone receptor (Homo sapiens) (P34981 whole entry, looked up): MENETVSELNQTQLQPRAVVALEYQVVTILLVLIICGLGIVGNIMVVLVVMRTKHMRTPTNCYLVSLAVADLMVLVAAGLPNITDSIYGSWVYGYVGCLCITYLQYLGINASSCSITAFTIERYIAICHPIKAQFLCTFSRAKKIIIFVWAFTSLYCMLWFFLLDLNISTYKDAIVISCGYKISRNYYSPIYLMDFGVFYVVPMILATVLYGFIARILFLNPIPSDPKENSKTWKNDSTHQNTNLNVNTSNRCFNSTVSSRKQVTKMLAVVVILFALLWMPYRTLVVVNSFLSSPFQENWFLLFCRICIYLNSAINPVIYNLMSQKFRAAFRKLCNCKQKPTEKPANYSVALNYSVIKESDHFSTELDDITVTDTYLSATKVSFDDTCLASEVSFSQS
Method in brief: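 Intracellular calcium fluorescence, read kinetically every second over 3 min, reports TRH-evoked signalling in HEK293 cells carrying TRHR. Test compounds were added 5 min ahead of a 1 nM TRH challenge.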

[9] = biological target: Thyrotropin-releasing hormone receptor (Homo sapiens) (UniProt P34981); test: qHTS assay to identify small molecule agonists of the thyrotropin-releasing hormone receptor (TRHR) signaling pathway (AID 1346891; calls by dose curve; note: series mostly up to about 58 µM)
Method in brief: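 Readout was intracellular calcium fluorescence in TRHR-Hek293 cells. Cells were incubated 18 h, dye-loaded 2 h at 37 °C, and treated with compound in agonist mode.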

[10] = Human pregnane X receptor (PXR) small molecule agonists, qHTS cell viability counter screen (AID 1346977); note: nearly all actives have a fitted effect of over 50% in size; note: potency is the fitted concentration of half-maximal effect
Method in brief: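 In each well, the PXR reporter HepG2 line was checked for viability: CellTiter-Fluor reagent added 23hr post-dosing, fluorescence read after 1hr incubation at 37C.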

[11] = Caspase-3/7 induction in HepG2 cells by small molecules, qHTS assay (AID 1346978); note: nearly all actives have a fitted effect of over 15% in size
Method in brief: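 Caspase-3/7 induction was measured by Caspase-Glo 3/7 luminescence (30 min, room temperature) after a 17 hr compound exposure of wild-type HepG2 cells seeded at 2,000 per well and pre-incubated 5 hr.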

[12] = Caspase-3/7 induction in CHO-K1 cells by small molecules, qHTS cell viability counter screen (AID 1346979); note: nearly all actives have a fitted effect of over 35% in size
Method in brief: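 Following a 5hr settling period, CHO-K1 cells at 1,500 per well received DMSO-dissolved compounds. Cell viability was quantified 16hr later by CellTiter-Fluor fluorescence, measured after 1hr with reagent at 37C.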

[13] = Caspase-3/7 induction in CHO-K1 cells by small molecules, qHTS assay (AID 1346980); note: nearly all actives have a fitted effect of over 15% in size
Method in brief: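 Luminescent Caspase-Glo 3/7 read (30min, room temperature) quantified apoptosis induction. Cells were wild-type CHO-K1, treated with compound for 17hr at 37 C and 5% CO2.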

[14] = Caspase-3/7 induction in HepG2 cells by small molecules, qHTS cell viability counter screen (AID 1346981); note: series mostly up to about 92 µM; nearly all actives have a fitted effect of over 30% in size
Method in brief: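 HepG2, WT, 2,000 cells/well; 5 hr pre-incubation 37 C/5% CO2; compound pin-transferred from DMSO; 16 hr exposure; CellTiter-Fluor, 1 hr; fluorescence read.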

[15] = biological target: Nuclear receptor subfamily 1 group I member 2 (Homo sapiens) (UniProt O75469); test: Human pregnane X receptor (PXR) small molecule agonists, qHTS assay (AID 1346982); note: nearly all actives have a fitted effect of over 35% in size; note: potency is the fitted concentration of half-maximal effect
Sequence of Nuclear receptor subfamily 1 group I member 2 (Homo sapiens) (O75469 whole entry, looked up): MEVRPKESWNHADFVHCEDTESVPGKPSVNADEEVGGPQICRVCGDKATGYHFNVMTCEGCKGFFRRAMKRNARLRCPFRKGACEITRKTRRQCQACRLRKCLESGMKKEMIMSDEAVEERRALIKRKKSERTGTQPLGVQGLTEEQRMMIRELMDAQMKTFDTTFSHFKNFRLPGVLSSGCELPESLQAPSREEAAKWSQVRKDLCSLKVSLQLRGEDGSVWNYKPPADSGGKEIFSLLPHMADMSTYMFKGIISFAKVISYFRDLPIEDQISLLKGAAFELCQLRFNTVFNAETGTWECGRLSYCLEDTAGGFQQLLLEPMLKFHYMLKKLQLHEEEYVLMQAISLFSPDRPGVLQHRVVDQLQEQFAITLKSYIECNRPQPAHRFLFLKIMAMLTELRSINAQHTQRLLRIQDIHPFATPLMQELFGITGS
Method in brief: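 Luciferase signal from ONE-Glo (30 min, room temperature) measured activation of hPXR-driven CYP3A4 reporter expression in PXR-Luc HepG2 cells treated with compounds for 24 hr at 37 C.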

[16] = biological target: Cytochrome P450 2D6 (Homo sapiens) (UniProt P10635); test: Cytochrome P450 Family 2 Subfamily D Member 6 (CYP2D6) small molecule antagonists: luciferase reporter qHTS assay (AID 1671196); note: nearly all actives have a fitted effect of over 50% in size; note: potency is the fitted concentration of half-maximal effect; for activity change, negative = inhibition: series mostly up to about 120 µM
Sequence of Cytochrome P450 2D6 (Homo sapiens) (P10635 whole entry, looked up): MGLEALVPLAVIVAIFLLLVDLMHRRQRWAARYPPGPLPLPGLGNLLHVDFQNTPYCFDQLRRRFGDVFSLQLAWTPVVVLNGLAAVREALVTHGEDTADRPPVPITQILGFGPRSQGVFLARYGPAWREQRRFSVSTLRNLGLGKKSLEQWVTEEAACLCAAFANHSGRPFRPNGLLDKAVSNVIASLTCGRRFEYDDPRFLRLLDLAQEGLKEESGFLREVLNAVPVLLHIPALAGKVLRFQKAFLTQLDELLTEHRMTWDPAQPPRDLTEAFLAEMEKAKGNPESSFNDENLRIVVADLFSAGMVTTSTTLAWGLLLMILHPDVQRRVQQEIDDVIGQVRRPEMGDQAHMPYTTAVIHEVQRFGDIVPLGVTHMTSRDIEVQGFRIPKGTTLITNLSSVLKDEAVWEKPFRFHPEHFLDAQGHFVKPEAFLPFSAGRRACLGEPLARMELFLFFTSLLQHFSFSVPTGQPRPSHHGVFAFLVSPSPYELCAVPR
Method in brief: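 Read-out is luminescence from luciferin formed by CYP2D6 turnover of a proluciferin substrate, recorded as relative luminescence units. Reactions ran 1 h at room temperature after NADPH regeneration solution was added.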

[17] = qHTS assay to identify small molecule agonists of the TGF-beta/Smad signaling pathway - cell viability counter screen (AID 1346829); note: top concentration of the series differs between compounds; nearly all actives have a fitted effect of over 45% in size
Method in brief: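 SBE-bla HEK 293T cells plated overnight, compound exposure 5 hr at 37 C. Viability read in the same wells by CellTiter-Glo luminescence after 30 min at room temperature, following the beta-lactamase read.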

[18] = biological target: Nuclear receptor subfamily 1 group I member 2 (Rattus norvegicus) (UniProt Q9R1A7); test: Rat pregnane X receptor (rPXR) activation by small molecules, qHTS assay (AID 1346983); conditions: rPXR luciferase reporter cells, One-Glo luminescence, 24 h; max activation: hits give high values; note: nearly all actives have a fitted effect of over 20% in size
Sequence of Nuclear receptor subfamily 1 group I member 2 (Rattus norvegicus) (Q9R1A7 whole entry, looked up): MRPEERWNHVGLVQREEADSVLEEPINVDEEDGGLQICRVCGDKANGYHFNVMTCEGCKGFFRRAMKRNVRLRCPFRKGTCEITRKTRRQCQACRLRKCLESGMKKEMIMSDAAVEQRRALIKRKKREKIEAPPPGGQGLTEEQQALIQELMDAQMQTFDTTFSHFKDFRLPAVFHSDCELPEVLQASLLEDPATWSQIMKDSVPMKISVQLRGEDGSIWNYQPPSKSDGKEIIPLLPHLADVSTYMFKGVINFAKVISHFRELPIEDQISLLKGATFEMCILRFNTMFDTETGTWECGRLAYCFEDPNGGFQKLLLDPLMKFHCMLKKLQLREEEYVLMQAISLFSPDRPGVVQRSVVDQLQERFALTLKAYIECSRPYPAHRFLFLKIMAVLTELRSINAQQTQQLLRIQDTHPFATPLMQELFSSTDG
Method in brief: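 Luminescent readout (One-Glo luciferase, 30 min room temperature) followed 24 hr compound treatment at 37 C of rPXR cells plated 2,000 per well and preincubated 5hr; qHTS format with compounds delivered in DMSO.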

Oc1cccc2[nH]ccc12
Potency [1]: inactive
Potency [2]: inactive
Potency [3]: inactive
Potency [4]: inactive
Potency [5]: inactive
outcome [6]: inactive
Potency [7]: inactive
outcome [8]: inactive
outcome [9]: inactive
Potency [10]: inactive
Potency [11]: inactive
Potency [12]: inactive
outcome [13]: inactive
Potency [14]: inactive
Potency [15]: inactive
Potency [16]: 15.5 µM (active)

CN(C)CC/C=C1\c2ccccc2Sc2ccc(Cl)cc21
Potency [1]: 26.6 µM (active)
Potency [2]: inactive
Potency [3]: 21.1 µM (active)
outcome [6]: inactive
Potency [17]: inactive
Potency [7]: inactive
outcome [8]: inactive
outcome [9]: inactive
Potency [10]: 29.8 µM (active)
outcome [13]: inactive
max activation [18]: 3.57%
Potency [16]: 2.75 µM (active)

CCCCCCCCCCCCCCN(C)C
activity change, negative = inhibition [1]: -0.0954% [at 19 µM]
Potency [2]: 0.738 µM (active)
activity change, negative = inhibition [3]: 5.91% [at 18.9 µM]
activity change, negative = cytotoxicity [4]: 2.26% [at 18.9 µM]
activity change, negative = cytotoxicity [5]: 0% [at 19 µM]
viability change, negative = cytotoxic [6]: -8.55% [at 15.8 µM]
activation [7]: -0.505% [at 15.8 µM]
activity, negative = inhibition [8]: 0.781% [at 10.5 µM]
activation [9]: 1.06% [at 11.8 µM]
caspase activation [11]: 1.09% [at 19 µM]
activity change, negative = cytotoxicity [12]: 2.75% [at 19 µM]
caspase-3/7 activation [13]: -1.58% [at 19 µM]
activity change, negative = cytotoxicity [14]: -7.71% [at 19 µM]
activation [15]: 8.78% [at 19 µM]
activity change, negative = inhibition [16]: -19.3% [at 23.6 µM]

Nc1nc(-c2ccc([N+](=O)[O-])cc2)cs1
Potency [1]: inactive
Potency [4]: inactive
Potency [5]: inactive
outcome [6]: inactive
Potency [17]: inactive
Potency [7]: inactive
outcome [8]: inactive
outcome [9]: inactive
Potency [11]: inactive
outcome [13]: inactive
Potency [15]: 9.79 µM (active)
Potency [16]: inactive
